Measured values published in PubChem BioAssay (NCI).
This is part of a sample that, as a whole, favours compounds with a hit. Of some 83,000 tested, about 20% had one in any assay.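 The test compound was applied at a single concentration to cells in 96-well plates for 48 hours, and percent growth was recorded.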 A number with no mark means an inactive call. The source made the active and inactive calls. Rule for the calls: active = growth percent below 10; inactive = the rest.

Key:
Assay in all cases: NCI-60 one-dose screen, 48 h (100 = growth as untreated, 0 = no growth, -100 = all killed)
Conditions in all cases: 10 µM unless noted
[1] = test system: DU-145 prostate
[2] = test system: MALME-3M melanoma
[3] = test system: MDA-MB-231 breast
[4] = test system: RXF 393 renal
[5] = test system: SF-268 CNS
[6] = test system: SF-295 CNS
[7] = test system: SF-539 CNS
[8] = test system: UACC-257 melanoma
[9] = test system: M14 melanoma
[10] = test system: HCT-15 colon
[11] = test system: HT29 colon
[12] = test system: SNB-75 CNS
[13] = test system: SNB-19 CNS
[14] = test system: U251 CNS
[15] = test system: PC-3 prostate
[16] = test system: SK-MEL-5 melanoma
[17] = test system: UACC-62 melanoma
[18] = test system: LOX IMVI melanoma
[19] = test system: SK-MEL-28 melanoma

Row | Compound | growth [1] | growth [2] | growth [3] | growth [4] | growth [5] | growth [6] | growth [7] | growth [8] | growth [9] | growth [10] | growth [11] | growth [12] | growth [13] | growth [14] | growth [15] | growth [16] | growth [17] | growth [18] | growth [19]
1 | Cn1cc(-c2csc(-c3c[nH]c4ccccc34)n2)c2ccnc(Cl)c21 | 47.2% | 139% | 70.1% | 43.5% | 102% | 93.2% | 56.2% | 32.2% | 43.3% | -8.86% (active) | 27.9% | 77.7% | 94% | 48.6% | 56% | 50% | 84.9% | 82.6% | 85.1%
2 | O=C1c2cccc3c(-c4ccc5c(c4)ncn5C4CCCCC4)ccc(c23)C(=O)N1c1nc2ccccc2s1 | 105% | 93% | 74% | 105% | 94.1% | 90.4% | 95.7% | 101% | 93.8% | 59.5% | 84% | 75.2% | 94.6% | 86.9% | 73.2% | 74.6% | 73% | 84.8% | 96.6%
3 | Cn1cc(-c2nc(-c3c[nH]c4c(Cl)nccc34)cs2)c2cc(F)ccc21 | 97.4% | 120% | 100% | 106% | 114% | 105% | 107% | 70.2% | 99.9% | 99.2% | 87.8% | 107% | 98% | 85.8% | 92.9% | 94.5% | 97.5% | 109% | 112%
4 | COc1ccc(/C=C/c2nc(Nc3ccc(Cl)cc3)c3ccccc3n2)cc1 | 50.2% | 94.6% | 38.2% | 56.6% | 54.3% | 72.6% | 90.9% | 92.2% | 34.3% | 34.8% | 48.3% | 61.7% | 64.4% | 45.7% | 54.5% | 69.7% | 14.3% | 18.4% | 90.2%
5 | C/C=C(\C)C(=O)NC1=CC[C@@]2(C)C(=CCC3C2CC[C@@]2(C)C3CC[C@@H]2C(C)N(C)C)C1=O (stereo partly specified) | 64.6% | -42.9% (active) | 34.8% | 10.7% | 10.4% | 31.7% | -49% (active) | 2.46% (active) | -32.1% (active) | -32.5% (active) | -19.7% (active) | 42.3% | 83% | 36.3% | 26.2% | -34.7% (active) | -16.1% (active) | -53.2% (active) | -66.5% (active)
6 | O=C1C=CC(=O)N1c1cccc(Cl)c1 | 123% | 120% | 132% | 116% | 108% | 107% | 113% | 97.1% | 114% | 101% | 85.9% | 115% | 118% | 99.2% | 89.2% | 106% | 105% | 102% | 108%
7 | COc1cc(C2C3=C(COC3=O)N(CCO)c3cc4c(cc32)OCO4)cc(OC)c1OC (stereo unspecified) | 5.4% (active) | 56.3% | -1.03% (active) | -5.54% (active) | 41.3% | 21.4% | -51.6% (active) | 60.8% | -19.6% (active) | 18.1% | 0.994% (active) | 51% | -2.19% (active) | 2.92% (active) | 19.6% | -42.2% (active) | 22.2% | 26.1% | 44.7%
8 | C[C@@H](Nc1ncnc2ccc(-c3cnc(N)nc3)cc12)c1ccc(F)cc1 | 47.9% | 85.2% | 59.6% | 34.7% | 64.1% | 81.7% | 95.3% | 94.8% | 82.7% | 88.6% | 84.9% | 69.5% | 76.1% | 80.9% | 69.1% | 73.2% | 69.2% | 78.4% | 92.5%
9 | Cc1c(C)c([N+](=O)[O-])c(C)c([N+](=O)[O-])c1C | 104% | 111% | 101% | 108% | 106% | 97.6% | 107% | 105% | 108% | 108% | 93.5% | 104% | 97.1% | 100% | 98.7% | 101% | 102% | 99.6% | 104%
10 | COc1ccc2c(c1)oc1c(C)c3c(c(C)c12)C(=O)N(N)C3=O | 27.9% | -5.47% (active) | -4.83% (active) | 28.5% | 39.8% | 12% | -6.28% (active) | 40.5% | 13.9% | 41.9% | 6.15% (active) | -55.9% (active) | 46.2% | 13.6% | 54.1% | 4.46% (active) | 43.6% | 43.4% | 51%
11 | OC(c1ccc(F)c(C(F)(F)F)c1)c1cnccc1NC1CCCCC1 (stereo unspecified) | 90.2% | 71.8% | 55.2% | 68.6% | 79.6% | 74.1% | 85.4% | 87.4% | 77.8% | 64.7% | 14.3% | 68.7% | 82.9% | 63.5% | 58.7% | 49.4% | 71.2% | 69.7% | 84.8%
12 | C[C@H]1[C@H]2[C@H]3CC[C@@H]4[C@@]5(C)CC[C@H](O)C(C)(C)[C@@H]5CC[C@@]4(C)[C@]3(C)CC[C@]23CO[C@]1(C)[C@@H](C(=O)/C=C\c1ccco1)C3 | 102% | -11.3% (active) | 82.9% | 110% | 96.3% | 110% | 99.7% | -8.91% (active) | 34.4% | 106% | 98.1% | 78.4% | 75.3% | 69.4% | 92.7% | 8.55% (active) | 7.16% (active) | 89% | 36.7%
13 | C=C1C(=O)O[C@H]2[C@H]1CC/C(CNS(=O)(=O)c1cccc3ccccc13)=C\CC[C@@]1(C)O[C@@H]21 | 25.5% | -18.4% (active) | 43.6% | -14.9% (active) | 58% | 82.2% | 49.2% | 70.4% | 31.7% | -25% (active) | -3.2% (active) | 66.5% | 67.2% | 53.1% |  | 41.4% | 29% | 14.3% | 2.74% (active)
14 | CCN1Cc2nc3sc(C)c(C)c3c(=O)n2C=C1C | 61.8% | 79% | 58.3% | 45.8% | 101% | 81% | 70% | 69.3% | 27.5% | 49.7% | 22.1% | 88% | 49.4% | 24.3% |  | 78.7% | 46.9% | 53.5% | 67.3%
15 | COc1ccc(C(=O)CC#N)cc1 | 107% | 123% | 96.8% | 106% | 107% | 131% | 121% | 102% | 110% | 112% | 126% | 95.5% | 103% | 100% | 105% | 97.9% | 105% | 94.7% | 114%
16 | CC(C)(C)c1cc(C=O)cc(C(C)(C)C)c1O | 103% | 101% | 87.5% | 104% | 96.6% | 112% | 102% | 102% | 101% | 102% | 102% | 83.6% | 101% | 96.3% |  | 92% | 85.4% | 98.4% | 111%
